According to PubChem BioAssay (NCATS):
Records with an inconclusive call do not appear. The source made the active and inactive calls. Unless noted, calls follow the shape of the dose curve; as a rule, active = well fitted curve in the direction sought with a large enough effect; inconclusive = small, poorly fitted or top-dose-only effect, or another doubt; inactive = no such curve, though single readings can be large; an effect the other way counts as inactive or inconclusive.

Legend:
[1] = target: Cytochrome P450 2C9 (Homo sapiens) (UniProt P11712); assay: qHTS Assay for Inhibitors and Substrates of Cytochrome P450 2C9 (AID 883); also: nearly all actives have a fitted effect of over 60% in size; also: potency is read from the fitted curve at half-maximal effect
How it was run: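 CYP2C9 deoxyluciferin hydroxylation, 37C, 60 min with NADPH regeneration; 10nM enzyme, 100uM Luciferin-H (KM). Glo detection reagent stopped reaction; luminescence normalized to sulphaphenazole (57uM) full inhibition.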

[2] = target: Cytochrome P450 3A4 (Homo sapiens) (UniProt P08684); assay: qHTS Assay for Inhibitors and Substrates of Cytochrome P450 3A4 (AID 884); also: nearly all actives have a fitted effect of over 50% in size; also: potency is read from the fitted curve at half-maximal effect
How it was run: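 20 nM human CYP3A4 with 25 uM Luciferin-PPXE (at KM) in 200 mM KPO4, preincubated 10 min with compound; NADPH regeneration started a 60 min RT reaction. Luciferin detected by luminescence, normalized to 57 uM ketoconazole as full inhibition.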

[3] = target: ATP-dependent 6-phosphofructokinase (Trypanosoma brucei brucei) (UniProt O15648); assay: qHTS Assay to Find Inhibitors of T. brucei phosphofructokinase: hit validation (AID 492961);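 also: luminescence reports ADP formed as PFK phosphorylates fructose-6-phosphate with ATP; % is scaled to controls: 0 for no effect and ±100 for the full control effect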
How it was run: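 Reaction: 0.1 M triethanolamine pH 8.0, 5 mM MgCl2, F6P 0.5 mM, ATP 0.1 mM, PFK 1.25 nM, 45 min RT. Read-out: ADP-Glo luminescence. Analysis: concentration-response fits, classed by r2 and efficacy.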

[4] = qHTS profiling for inhibitors of Plasmodium falciparum proliferation (AID 504749);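 also: 0% = DMSO vehicle and full inhibition = artemisinin control; nearly all actives have a fitted effect of over 60% in size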; settings: P. falciparum in erythrocytes, SYBR Green DNA, 72 h
How it was run: (§1)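 Parasite proliferation within erythrocytes, 72 h exposure. Endpoint: SYBR Green I fluorescence after overnight lysis at room temperature. Controls: 0.29 uM artemisinin, DMSO.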

[5] = test system: AS120; assay: as above; settings: P. falciparum in erythrocytes, SYBR Green DNA, 72 h; series mostly up to 28.7 µM
How it was run: as §1

[6] = test system: ATS189; assay: as above; settings: P. falciparum in erythrocytes, SYBR Green DNA, 72 h; series mostly up to 28.7 µM
How it was run: as §1

[7] = test system: CP185; assay: as above; settings: P. falciparum in erythrocytes, SYBR Green DNA, 72 h; series mostly up to 28.7 µM
How it was run: as §1

[8] = test system: CP192; assay: as above; settings: P. falciparum in erythrocytes, SYBR Green DNA, 72 h; series mostly up to 28.7 µM
How it was run: as §1

[9] = test system: CP201; assay: as above; settings: P. falciparum in erythrocytes, SYBR Green DNA, 72 h; series mostly up to 28.7 µM
How it was run: as §1

[10] = test system: CP238; assay: as above; settings: P. falciparum in erythrocytes, SYBR Green DNA, 72 h; series mostly up to 28.7 µM
How it was run: as §1

[11] = test system: CP247; assay: as above; settings: P. falciparum in erythrocytes, SYBR Green DNA, 72 h; series mostly up to 28.7 µM
How it was run: as §1

[12] = test system: CP252; assay: as above; settings: P. falciparum in erythrocytes, SYBR Green DNA, 72 h; series mostly up to 28.7 µM
How it was run: as §1

[13] = test system: CP265; assay: as above; settings: P. falciparum in erythrocytes, SYBR Green DNA, 72 h; series mostly up to 28.7 µM
How it was run: as §1

[14] = test system: CP329; assay: as above; settings: P. falciparum in erythrocytes, SYBR Green DNA, 72 h; series mostly up to 28.7 µM
How it was run: as §1

[15] = test system: HB3; assay: as above; settings: P. falciparum in erythrocytes, SYBR Green DNA, 72 h; series mostly up to 28.7 µM
How it was run: as §1

[16] = test system: PAD; assay: as above; settings: P. falciparum in erythrocytes, SYBR Green DNA, 72 h; series mostly up to 28.7 µM
How it was run: as §1

[17] = test system: SC27B; assay: as above; settings: P. falciparum in erythrocytes, SYBR Green DNA, 72 h; series mostly up to 28.7 µM
How it was run: as §1

[18] = test system: W2; assay: as above; settings: P. falciparum in erythrocytes, SYBR Green DNA, 72 h; series mostly up to 28.7 µM
How it was run: as §1

[19] = qHTS Assay for Identification of Small Molecule Antagonists for NFkB Signaling Pathway (AID 895; active = well fitted inhibition curve with a large enough effect in the signal ratio, with a control signal flat, not every such curve was filed as active; the % refers to the signal ratio; also: potency is read from the fitted curve at half-maximal effect)
How it was run: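 NFkB-bla ME-180 cervical carcinoma cells with beta-lactamase reporter under NFkB response element; compounds added, then TNF alpha at 10 pM final (EC50), 5 h at 37 C. LiveBLAzer substrate 2 h, room temperature; emission 460/530 nm at 405 nm excitation.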

[20] = qHTS Assay for Identification of Small Molecule Agonists for Hypoxia Response Element Signaling Pathway (AID 914; active = well fitted activation curve with a large enough effect in the signal ratio, with a control signal flat, not every such curve was filed as active; the % refers to the signal ratio; also: % of control where 0% means no effect); settings: ME-180 (cervical carcinoma) HRE-bla reporter, beta-lactamase ratio, CoCl2, 17 h; activation: stronger effect = higher value
How it was run: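 AC50 values come from titration-series %Activity, taken as the 460/530nm ratio of CCF4 fluorescence (excitation 405nm). CellSensor HRE-bla ME-180 cells were treated 17 hours at 37 C with compound plus an EC50 level of CoCl2.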

[21] = at 28.7 µM (top of the series), parasite line A
[22] = at 28.7 µM (top of the series), parasite line B

Sequence of Cytochrome P450 2C9 (Homo sapiens) (P11712 whole entry, looked up): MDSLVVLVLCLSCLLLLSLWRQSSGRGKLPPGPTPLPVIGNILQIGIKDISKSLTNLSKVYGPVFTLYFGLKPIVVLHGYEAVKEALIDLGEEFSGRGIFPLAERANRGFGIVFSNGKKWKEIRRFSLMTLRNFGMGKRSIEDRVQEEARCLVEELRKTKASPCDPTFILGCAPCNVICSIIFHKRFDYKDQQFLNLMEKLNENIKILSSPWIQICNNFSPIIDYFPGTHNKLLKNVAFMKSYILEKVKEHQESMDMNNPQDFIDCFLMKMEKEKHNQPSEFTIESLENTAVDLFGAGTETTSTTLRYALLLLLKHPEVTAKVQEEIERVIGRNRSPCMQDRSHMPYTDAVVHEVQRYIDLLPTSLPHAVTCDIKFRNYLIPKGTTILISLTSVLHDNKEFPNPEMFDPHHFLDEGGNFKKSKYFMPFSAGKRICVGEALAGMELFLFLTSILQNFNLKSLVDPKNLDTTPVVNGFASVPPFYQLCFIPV
Sequence of ATP-dependent 6-phosphofructokinase (Trypanosoma brucei brucei) (O15648 whole entry, looked up): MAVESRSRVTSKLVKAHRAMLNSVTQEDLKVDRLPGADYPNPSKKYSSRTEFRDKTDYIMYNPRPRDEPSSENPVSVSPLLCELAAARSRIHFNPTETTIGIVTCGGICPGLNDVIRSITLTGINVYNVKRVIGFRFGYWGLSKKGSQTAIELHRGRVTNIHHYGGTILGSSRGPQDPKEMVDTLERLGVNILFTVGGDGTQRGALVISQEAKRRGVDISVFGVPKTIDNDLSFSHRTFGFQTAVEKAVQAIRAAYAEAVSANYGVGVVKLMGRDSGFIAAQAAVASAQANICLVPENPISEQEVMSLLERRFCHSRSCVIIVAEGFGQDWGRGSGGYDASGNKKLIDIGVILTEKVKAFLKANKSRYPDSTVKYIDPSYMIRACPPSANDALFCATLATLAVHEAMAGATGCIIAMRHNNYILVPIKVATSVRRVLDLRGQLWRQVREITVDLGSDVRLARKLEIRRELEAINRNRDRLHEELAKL
Sequence of Cytochrome P450 3A4 (Homo sapiens) (P08684 whole entry, looked up): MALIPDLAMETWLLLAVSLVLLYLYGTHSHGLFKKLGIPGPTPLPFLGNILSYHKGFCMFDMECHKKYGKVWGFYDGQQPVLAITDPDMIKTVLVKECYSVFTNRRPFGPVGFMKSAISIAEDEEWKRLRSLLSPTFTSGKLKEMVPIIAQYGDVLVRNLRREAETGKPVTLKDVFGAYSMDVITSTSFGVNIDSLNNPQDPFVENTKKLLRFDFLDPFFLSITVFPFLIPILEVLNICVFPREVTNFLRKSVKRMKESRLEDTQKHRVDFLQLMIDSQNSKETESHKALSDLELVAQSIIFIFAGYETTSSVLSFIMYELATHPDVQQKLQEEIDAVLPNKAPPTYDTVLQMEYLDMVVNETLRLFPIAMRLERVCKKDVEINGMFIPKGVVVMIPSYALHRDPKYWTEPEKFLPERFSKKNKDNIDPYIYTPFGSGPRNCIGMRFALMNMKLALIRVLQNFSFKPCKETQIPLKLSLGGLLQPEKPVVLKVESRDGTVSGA

Cc1cc(O)c(C(C)C)cc1C1(c2cc(C(C)C)c(O)cc2C)OC(=O)c2ccccc21
active: Potency [1] 0.316 µM | Potency [2] 1.58 µM

C[N+]1(C)[C@@H]2CC(OC(=O)[C@@H](CO)c3ccccc3)C[C@@H]1[C@H]1O[C@H]12 (some centres undefined)
inactive: outcome [3] | activity, negative = inhibition [4, 21] 5.68% | activity, negative = inhibition [4, 22] -7.21% | Potency [5] | Potency [6] | Potency [7] | Potency [8] | Potency [9] | Potency [10] | Potency [11] | Potency [12] | Potency [13] | Potency [14] | Potency [15] | Potency [16] | Potency [17] | Potency [18]

CC(=O)N1CCN(c2ccc(OC[C@@H]3CO[C@@](Cn4ccnc4)(c4ccc(Cl)cc4Cl)O3)cc2)CC1
inactive: outcome [3] | activity, negative = inhibition [4, 21] -14.8% | activity, negative = inhibition [4, 22] -14.2% | Potency [5] | Potency [6] | Potency [7] | Potency [8] | Potency [9] | Potency [10] | Potency [11] | Potency [12] | Potency [13] | Potency [14] | Potency [15] | Potency [16] | Potency [17] | Potency [18]

COc1cc2nc(N(C)CCCNC(=O)[C@@H]3CCCO3)nc(N)c2cc1OC
inactive: outcome [3] | activity, negative = inhibition ([4]; at 12.8 µM (top of the series), parasite line A) 3.61% | activity, negative = inhibition ([4]; at 12.8 µM (top of the series), parasite line B) 7.55% | Potency [5] | Potency [6] | Potency [7] | Potency [8] | Potency [9] | Potency [10] | Potency [11] | Potency [12] | Potency [13] | Potency [14] | Potency [15] | Potency [16] | Potency [17] | Potency [18]

NC(=S)NCCC[C@@H](N)C(=O)O
inactive: Potency [19]

C[C@@H]1O[C@@H](n2cc(F)c(=O)[nH]c2=O)[C@H](O)[C@@H]1O
inactive: Potency [19]

CN1CC[C@@]2(CCN3CCc4c(oc5ccccc45)[C@@H]3C2)N(C)C1=O
inactive: Potency [19]

CSc1nc(N)c2ncn([C@@H]3O[C@@H](COP(=O)(O)OP(=O)(O)OP(=O)(O)O)[C@@H](O)[C@H]3O)c2n1
inactive: Potency [1] | Potency [2]

CN1CCc2cc(Cl)c(O)cc2[C@H](c2ccccc2)C1
inactive: Potency [2] | activation [20] -21.3%

CC(C)C[C@H](NC(=O)[C@@H](O)[C@@H](N)Cc1ccccc1)C(=O)O
active: Potency [19] 1.58 µM

OC[C@@H]1NC[C@@H](O)[C@@H](O)[C@H]1O
inactive: Potency [19]

Nc1ncnc2c1ncn2[C@@H]1CCCO1
inactive: Potency [1] | activation [20] -13.1%

O=[N+]([O-])c1ccc(CSc2ncnc3c2ncn3[C@@H]2O[C@@H](CO)[C@@H](O)[C@H]2O)cc1
inactive: Potency [2] | Potency [19]

C[C@@H](Cc1ccccc1)Nc1ncnc2c1ncn2[C@@H]1O[C@@H](CO)[C@H](O)[C@@H]1O
active: Potency [19] 3.98 µM

O=C(O)CCCC[C@H]1CCSS1
inactive: Potency [1] | Potency [19]

O=C1O/C(=C\Br)CC[C@@H]1c1cccc2ccccc12
active: Potency [2] 3.98 µM

CC(C)[C@@H]1NC(=O)[C@H](CCCCN)NC(=O)[C@H](Cc2c[nH]c3ccccc23)NC(=O)[C@H](Cc2ccc(O)cc2)NC(=O)[C@H](C)N(C)C(=O)[C@H](Cc2ccccc2)NC1=O
active: Potency [2] 3.98 µM

OC[C@@H]1NC[C@@H](O)[C@H]1O
inactive: Potency [19]

N=c1ccn2c(n1)O[C@@H]1[C@@H](O)[C@H](CO)O[C@H]12
inactive: Potency [1] | Potency [2]

NC(=O)C1=CN([C@@H]2O[C@@H](COP(=O)(O)OP(=O)(O)OC[C@@H]3O[C@H](n4cnc5c(N)ncnc54)[C@@H](OP(=O)(O)O)[C@@H]3O)[C@H](O)[C@@H]2O)C=CC1
inactive: Potency [19]

Cc1ccccc1N1CCN(S(=O)(=O)C[C@@]23CC[C@H](C[C@H]2NC(=O)[C@@H](N)CCS(C)(=O)=O)C3(C)C)CC1
active: Potency [2] 3.16 µM
inactive: Potency [19]

CNC(=O)[C@@H]1O[C@@H](n2cnc3c(NCc4ccc(N)cc4)ncnc32)[C@@H](O)[C@H]1O
active: Potency [19] 12.6 µM

C[C@H]1CN(S(=O)(=O)c2cccc3cnccc23)CCN1
active: Potency [19] 2.82 µM

O=C(O)/C=C\c1cnc[nH]1
inactive: activation [20] -4.56%

NCC[C@H]1CCC[C@H](CCN)N1
inactive: Potency [19]

CN1C[C@@H](O)[C@@H](O)[C@@H](O)[C@@H]1CO
inactive: Potency [1] | activation [20] 11.9%

N[C@H](Cc1ccc(O)c(I)c1)C(=O)O
inactive: Potency [1]
